ALDH1A1 inh – inhibitors of human aldehyde dehydrogenase 1A1; P00352; AID 1030; Potency, µM (top dose mostly 75.3 µM), without a hit: at the top dose activity, negative = inhibition, hits mostly inhibitors; Purified ALDH1A1, NADH fluorescence, propionaldehyde substrate; 220,000 tested, 7.3% active; active = well fitted inhibition curve with a large enough effect, not every such curve was filed as active; inconclusive = small, poorly fitted or top-dose-only effect, or another doubt; inactive = no such curve, though single readings can be large or run the other way;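 also: plate controls were no enzyme wells and a reference inhibitor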
Target sequence (P00352 whole entry, looked up): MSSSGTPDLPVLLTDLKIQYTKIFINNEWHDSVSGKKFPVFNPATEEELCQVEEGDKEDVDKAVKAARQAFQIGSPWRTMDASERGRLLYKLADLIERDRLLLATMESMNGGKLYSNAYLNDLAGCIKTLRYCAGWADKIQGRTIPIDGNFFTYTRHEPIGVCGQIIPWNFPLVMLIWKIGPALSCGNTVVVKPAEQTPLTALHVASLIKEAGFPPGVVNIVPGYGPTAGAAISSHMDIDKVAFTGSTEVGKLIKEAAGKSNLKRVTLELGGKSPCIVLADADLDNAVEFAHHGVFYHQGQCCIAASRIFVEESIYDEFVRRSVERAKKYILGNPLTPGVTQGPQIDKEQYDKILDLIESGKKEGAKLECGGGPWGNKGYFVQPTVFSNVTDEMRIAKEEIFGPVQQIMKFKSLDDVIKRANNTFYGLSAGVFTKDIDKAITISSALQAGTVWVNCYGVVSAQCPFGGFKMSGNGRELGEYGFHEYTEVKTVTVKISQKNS
Tau FP inhib – inhibitors of human tau fibril formation | P10636 | K18 P301L tau heparin fibrillization, Alexa594 FP, 6 h | Potency, µM (series often up to 57.7 µM), for the others: at the top dose activity, negative = inhibition, usual class: inhibitors | 280,000 tested, 0.39% active | AID 1468; also: nearly all actives have a fitted effect of over 55% in size
Target sequence (P10636 561-689 P618L limits assumed): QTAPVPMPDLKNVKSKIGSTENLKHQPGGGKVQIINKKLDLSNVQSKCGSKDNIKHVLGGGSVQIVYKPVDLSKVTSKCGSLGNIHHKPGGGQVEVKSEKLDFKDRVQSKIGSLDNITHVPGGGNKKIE
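K18 P301L tau (15 uM unlabeled/0.24 uM Alexa 594-labeled, final) + compound + heparin 20 uM final; 100 mM NaOAc pH 7; 6 hr 37 C; ThT 30 uM final added, 1 hr RT; FP ex 555/em 632 nm.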
HPGD block – HPGD (human) dehydrogenase inhibition; P15428; purified HPGD, NADH fluorescence kinetic, PGE2 substrate; Potency, µM, for the others: at the highest dose activity change, negative = inhibition, hits mostly inhibitors; 150,000 tested, 4.3% active; active = well fitted inhibition curve with a large enough effect, not every such curve was filed as active; inconclusive = small, poorly fitted or top-dose-only effect, or another doubt; inactive = no such curve, though single readings can be large or run the other way
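NADH formation kinetics: reaction with 30 uM PGE2 and 1 mM NAD+ (final), 20 nM enzyme, Tris-HCl pH 8 with Tween 20, after 15 min compound preincubation at room temperature. Fluorescence change, last versus first of five reads.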
KDM4E inh – inhibitors of human JMJD2E histone demethylase; 230,000 tested, 1.6% active; Potency, µM (titrated, usually from 57.1 µM), for the others: top-dose activity change, negative = inhibition, usual class: inhibitors; B2RXH2; JMJD2E catalytic domain, FDH-coupled NADH fluorescence (FDH is formaldehyde dehydrogenase);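 also: 0% = wells with enzyme and -100% = buffer wells without enzyme; nearly all actives have a fitted effect of over 50% in size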
Tau fluor counter – counter-screen for tau fibril formation inhibitors; tau K18 P301L Alexa594 fluorescence, heparin fibrillization; Potency, µM (doses to about 57.7 µM), for the others: at the highest dose activity change, negative = decrease; 280,000 tested, 0.93% active; AID 1463; also: nearly all actives have a fitted effect of over 55% in size
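Human K18 P301L tau (15 uM unlabeled plus 0.24 uM Alexa 594-labeled, final) in 100 mM sodium acetate pH 7 was mixed with compound and 20 uM heparin and incubated 6 hr at 37 C.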
Tau ThT inhib – blocks human tau fibril formation measured by thioflavin T; P10636; recombinant tau K18 P301L (four-repeat tau fragment), heparin-induced fibrillization, ThT fluorescence; Potency, µM (highest dose often 57.4 µM), inactives show top-dose activity, negative = inhibition, hits mostly inhibitors; 270,000 tested, 2.1% active; AID 1460; also: nearly all actives have a fitted effect of over 55% in size
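Heparin-induced fibrillization of the P301L-mutant K18 repeat-domain fragment of human tau was followed by ThT binding in quantitative high-throughput format.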
* = called active by the depositor; ? = inconclusive; . = not tested or not shown; [ ] = remark or other dose. Hits are enriched below; roughly 9.9% of the tested compounds scored in any of these assays. Unless noted, calls follow the shape of the dose curve; as a rule, active = well fitted curve in the direction sought with a large enough effect; inconclusive = small, poorly fitted or top-dose-only effect, or another doubt; inactive = no such curve, though single readings can be large; an effect the other way counts as inactive or inconclusive. Unless noted, % is scaled to controls: 0 for no effect and ±100 for the full control effect; potency is read from the fitted curve at half-maximal effect.

SMILES	ALDH1A1 inh	Tau FP inhib	HPGD block	KDM4E inh	Tau fluor counter	Tau ThT inhib
CC(=O)N1CCn2c3c(c(=O)c4cc(C)ccc42)CCC31 (stereo unspecified)	?	?	?	?	?	25µM*
CCCCn1c(-c2csc3ccccc23)n[nH]c1=S	?	0%	?	-15%	-12%	-14%
COc1ccc(N=NC2=C(O)CC(C)(C)CC2=O)c(OC)c1	0.28µM*	-3%	-13%	-9%	-4%	?
O=C(Nc1cnn(Cc2ccc(Cl)cc2Cl)c1)c1noc2c1CCCC2	14µM*	4%	-26%	?	-27%	?
C=CCOC(=O)C1=C(C)NC2(O)c3ccccc3C(=O)C12O (stereo unspecified)	?	?	-4%	5%	-14%	13µM*
CC(C)CCOc1ccc(C(=O)O)cc1	7%	-5%	-6%	8%	-8%	-8%
Clc1ccccc1-c1nnc2sc(-c3cccs3)nn12	14µM*	-3%	28µM*	-9%	0%	-2%
COc1ccc(C(C(=O)NCc2ccccc2)N(C(=O)Cn2nnc3ccccc32)c2cccc(OC)c2)cc1 (stereo unspecified)	.	-5%	.	.	2%	9%
CCc1nn(CC(=O)NC(C)C)c(=O)c2cc3cc(F)ccc3n12	.	-8%	.	.	-6%	0%
Cc1cccc(-n2nnc(-c3nc(-c4ccccc4)no3)c2N)c1C	.	-2%	.	.	3%	-3%
CCOC(=O)C1=NN(C(=O)c2ccco2)C2(CC2)C1	6%	-3%	-3%	-6%	11%	11%
O=C(CCCSc1nc(-c2ccco2)cc(C(F)(F)F)n1)NCc1cccs1	?	-1%	18µM*	-3%	-27%	-11%
O=C(CSc1nc(-c2ccco2)cc(C(F)(F)F)n1)N1CCN(c2ccc(Cl)cc2)CC1	-10%	2%	-22%	-5%	-21%	-15%
Cc1ccc(/C=C2/SC(=S)N(CCCC(=O)Nc3ccc(O)cc3)C2=O)cc1	?	4%	.	-12%	?	?
COc1ccc(Nc2nc3ccccc3n3c(N)nnc23)cc1	.	4%	.	.	?	?
Nn1c(Cc2cccc3ccccc23)nnc1SCc1c(Cl)cccc1Cl	?	4%	7.9µM*	1%	-2%	1%
CCCN1C(=O)/C(=C\c2nc3ccccc3c(=O)[nH]2)c2ccccc21	4.5µM*	1%	.	-2%	-20%	22µM*
COc1cccc(-c2ccc3c(N)c(C(=O)Nc4ccccc4C)sc3n2)c1	.	-4%	.	.	8.9µM*[quencher]	?
CC(C)CC(=O)NCc1nc2cccnc2n1Cc1ccccc1	.	2%	.	.	-8%	-5%
C[C@@]1(C(NC(=O)c2ccccc2)c2ccc(-c3ccccc3)cc2)C[C@H]1C1CCCCC1 (stereo partly specified)	6%	-1%	-3%	2%	5%	-8%
COc1cccc(/C=N/NC(=O)c2cc3c(OC)cccc3[nH]2)c1O	-6%	8%	-10%	25µM*	-9%	?
Nc1nn2c(-c3ccccc3)cc(=O)[nH]c2c1N=Nc1ccc(Br)cc1	-1%	9%	.	-6%	-23%	2.2µM*
CCCc1nc2ccccc2c(=O)n1/N=C/c1ccccc1O	?	-2%	-27%	32µM*	-29%	-12%
Cn1c(=O)c2cc(S(=O)(=O)NC(C(=O)N3CCCCCC3)c3ccccc3)ccc2n(C)c1=O (stereo unspecified)	3.2µM*	2%	-8%	-6%	-11%	-6%
COc1ccc(CNC(=O)CSc2ccsc2[N+](=O)[O-])cc1	14µM*	-5%	.	-6%	-18%	?
SMILES	ALDH1A1 inh	Tau FP inhib	HPGD block	KDM4E inh	Tau fluor counter	Tau ThT inhib
O=C(O)c1ccc(Cl)c(NC(=S)NC(=O)c2ccccc2[N+](=O)[O-])c1	22µM*	4%	.	-9%	-3%	-8%
COc1ccc(N/C=C2\C(=O)CCc3c2oc2cc(Cl)c(O)c(Cl)c32)cc1	-4%	16%	.	-21%	?	2.5µM*
COc1ccc(NC(=O)CC2C(=O)N(C)C(=S)N2Cc2cccs2)cc1 (stereo unspecified)	0%	-7%	-2%	-1%	-2%	10%
CCOC(=O)c1cnc(SC)nc1Nc1cccc(F)c1	-2%	-4%	-9%	10%	-16%	-18%
COc1ccc(/C=N/NC(=O)CCN2CCN(c3ccccc3)CC2)c(OC)c1OC	4%	8%	0%	3%	-6%	-16%
CC1=C(C(=O)O)N2C(=O)[C@@H](NC(=O)C(N)C3=CCC=CC3)[C@H]2SC1 (stereo partly specified)	-13%	?	-25%	22µM*	-30%	?
CO/N=C/c1ccc(N2CCN(C(=O)c3ccc(F)cc3)CC2)c([N+](=O)[O-])c1	15%	5%	-25%	4%	-6%	?
O=C(CNC(=O)c1cccc(Cl)c1)N/N=C/C=C/c1ccccc1	10%	0%	-16%	-7%	-11%	-6%
O=C(O)c1ccc(-n2c(O)c(C=C3N=c4ccccc4=N3)sc2=S)cc1	.	4%	.	2%	?	18µM*
Cc1ccc(C(=O)NC(=S)Nc2cccc(NC(=O)c3ccccc3Cl)c2)cc1[N+](=O)[O-]	13µM*	4%	-13%	2%	-25%	-18%
O=C(CSc1nnc(-c2ccc(F)cc2)o1)Nc1ccc(S(=O)(=O)N2CCCC2)cc1	16µM*	-10%	-10%	7%	-21%	6%
CCSc1ccc2cc(OC)ccc2[n+]1CC	?	2%	.	?	-18%	?
O=C(O)C1Cc2[nH]cnc2C(c2cccc([N+](=O)[O-])c2)N1 (stereo unspecified)	?	?	.	?	0%	-11%
CC(=O)c1ccc(OC2C=CC(C#Cc3ccc(Br)cc3)OC2CO)cc1 (stereo unspecified)	?	1%[11.6 µM]	.	.	-10%[11.6 µM]	-16%[11.5 µM]
CN1CCc2c(sc3c2C(=O)NC(c2cccc(OC(=O)c4cccs4)c2)N3)C1 (stereo unspecified)	?	-2%	?	?	-15%	?
CSc1sc(C(=O)NN)c2c1C1(CCC2)SCCS1	0.45µM*	3%	.	9%	-2%	-8%
NS(=O)(=O)c1ccc(CCNC(=O)/C=C/c2ccc([N+](=O)[O-])cc2)cc1	-16%	0%	.	2%	-11%	?
CCOc1ccc(OCCN2C(=O)NC3(CCCc4ccccc43)C2=O)cc1 (stereo unspecified)	-11%	5%	-16%	2%	-4%	-15%
COc1cc(NC(=O)CC(C)S(=O)(=O)c2ccc3c(c2)CCN3C(C)=O)cc(OC)c1OC (stereo unspecified)	.	-7%	.	.	10%	7%
